Values joined by “and” are separate entries in the source; they are usually repeats but may differ in a detail not shown here. Equal entries are not always repeated. About 2,000 (36%) of roughly 5,500 compounds were called active. About 18% were inconclusive and are not listed. Cut-off read from the data, not from the text of the source: active = normalized growth mostly below about 0.91 (no sharp cut-off); inconclusive = no clear call, values can overlap the other calls; inactive = mostly above about 0.92. The list shows a part of the results.
Experiment: chemical genetic growth profiling, strain panel (AID 1159580);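 note: tested at 20 µM; growth read once vehicle control cultures reached saturation at 30 °C; 1 = growth at the plate median or of vehicle wells; lower values mean less growth of the strain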
Conditions: S. cerevisiae deletion strains, growth OD

Measured: normalized growth

COC(=O)[C@H]1[C@H]2C[C@@H]3c4[nH]c5cc(OC)ccc5c4CCN3C[C@H]2C[C@@H](OC(=O)c2cc(OC)c(OC)c(OC)c2)[C@@H]1OC
inactive: locus YAL013W, strain DEP1, stronger effect = lower value 0.994 | locus YAL021C, strain ccr4, stronger effect = lower value 0.965 | locus YAL026C, strain drs2, stronger effect = lower value 0.974 | locus YAL030W, strain snc1, stronger effect = lower value 0.981 | locus YBL061C, strain skt5, stronger effect = lower value 1 | locus YBR009C, strain hhf1, stronger effect = lower value 1.01 | locus YBR021W, strain FUR4, stronger effect = lower value 0.981 | locus YBR023C, strain chs3, stronger effect = lower value 0.979 | locus YBR171W, strain sec66, stronger effect = lower value 1 | locus YBR229C, strain ROT2, stronger effect = lower value 0.991 | locus YBR231C, strain swc5, stronger effect = lower value 0.987 | locus YBR279W, strain paf1, stronger effect = lower value 0.965 | locus YCL011C, strain gbp2, stronger effect = lower value 0.97 | locus YCL016C, strain dcc1, stronger effect = lower value 0.94 | locus YCL029C, strain bik1, stronger effect = lower value 1.03 | locus YCL069W, strain vba3, stronger effect = lower value 1.01 | locus YCR088W, strain abp1, stronger effect = lower value 0.999 | locus YDL005C, strain med2, stronger effect = lower value 0.98 | locus YDL035C, strain GPR1, stronger effect = lower value 0.979 | locus YDL040C, strain nat1, stronger effect = lower value 0.992 | locus YDL074C, strain BRE1, stronger effect = lower value 0.952 | locus YDL101C, strain DUN1, stronger effect = lower value 1.01 | locus YDL134C, strain PPH21, stronger effect = lower value 1 | locus YDL185W, strain tfp1, stronger effect = lower value 1.02 | locus YDL192W, strain arf1, stronger effect = lower value 1.03 | locus YDR001C, strain nth1, stronger effect = lower value 0.984 | locus YDR069C, strain doa4, stronger effect = lower value 0.963 | locus YDR101C, strain arx1, stronger effect = lower value 1 | locus YDR137W, strain rgp1, stronger effect = lower value 1.04 | locus YDR150W, strain NUM1, stronger effect = lower value 1 | locus YDR159W, strain sac3, stronger effect = lower value 0.968 | locus YDR162C, strain NBP2, stronger effect = lower value 0.991 | locus YDR195W, strain ref2 0.972 | locus YDR297W, strain sur2, stronger effect = lower value 0.984 | locus YDR318W, strain mcm21, stronger effect = lower value 1.01 | locus YDR334W, strain swr1, stronger effect = lower value 0.972 | locus YDR335W, strain msn5, stronger effect = lower value 0.993 | locus YDR388W, stronger effect = lower value 1.01 | locus YDR392W, strain spt3, stronger effect = lower value 0.784 | locus YDR502C, strain sam2, stronger effect = lower value 0.996 | locus YEL003W, strain gim4, stronger effect = lower value 0.977 | locus YEL037C, strain rad23, stronger effect = lower value 1 | locus YEL061C, strain CIN8 (second series), stronger effect = lower value 0.987 | locus YEL061C, strain CIN8, stronger effect = lower value 0.999 | locus YER015W, strain faa2, stronger effect = lower value 0.97 | locus YER016W, strain bim1, stronger effect = lower value 1 | locus YER110C, stronger effect = lower value 1.02 | locus YER111C, strain swi4, stronger effect = lower value 0.996 | locus YER155C, strain BEM2 (second series), stronger effect = lower value 0.931 | locus YER155C, strain BEM2, stronger effect = lower value 1.02 | locus YER167W, strain BCK2, stronger effect = lower value 0.987 | locus YFR010W, strain ubp6, stronger effect = lower value 1.01 | locus YGL078C, strain dbp3, stronger effect = lower value 1 | locus YGL086W, strain mad1, stronger effect = lower value 0.998 | locus YGL167C, strain pmr1, stronger effect = lower value 0.991 | locus YGL173C, strain kem1, stronger effect = lower value 0.983 | locus YGL227W, strain vid30, stronger effect = lower value 0.979 | locus YGL240W, strain doc1, stronger effect = lower value 0.957 | locus YGL248W, strain PDE1, stronger effect = lower value 1 | locus YGL253W, strain hxk2, stronger effect = lower value 1.01 | locus YGR078C, strain PAC10, stronger effect = lower value 0.975 | locus YGR135W, strain pre9, stronger effect = lower value 1.03 | locus YGR229C, strain SMI1, stronger effect = lower value 0.964 | locus YGR252W, strain gcn5, stronger effect = lower value 0.929 | locus YHR013C, strain ard1, stronger effect = lower value 0.92 | locus YHR027C, strain rpn1, stronger effect = lower value 0.953 | locus YHR030C, strain SLT2, stronger effect = lower value 1 and 0.982 | locus YHR079C, strain IRE1 (second series), stronger effect = lower value 1.01 | locus YHR079C, strain IRE1, stronger effect = lower value 0.978 | locus YHR094C, strain hxt1, stronger effect = lower value 1.02 | locus YHR129C, strain ARP1, stronger effect = lower value 1.01 | locus YHR142W, strain chs7, stronger effect = lower value 0.986 | locus YHR200W, strain rpn10, stronger effect = lower value 0.998 | locus YIL066C, strain RNR3, stronger effect = lower value 0.986 | locus YIL073C, strain SPO22, stronger effect = lower value 1.06 | locus YIL125W, strain kgd1, stronger effect = lower value 1 | locus YIR030C, strain dcg1, stronger effect = lower value 1.01 | locus YJL092W, strain hpr5, stronger effect = lower value 0.976 | locus YJL095W, strain BCK1 (second series), stronger effect = lower value 0.965 | locus YJL095W, strain BCK1, stronger effect = lower value 0.996 and 0.977 | locus YJL115W, strain asf1, stronger effect = lower value 0.966 | locus YJL129C, strain trk1, stronger effect = lower value 0.971 | locus YJL134W, strain LCB3, stronger effect = lower value 0.999 | locus YJL154C, strain vps35, stronger effect = lower value 0.986 | locus YJL164C, strain tpk1, stronger effect = lower value 0.988 | locus YJL166W, strain qcr8, stronger effect = lower value 0.981 | locus YJL168C, strain set2, stronger effect = lower value 1.01 | locus YJL187C, strain SWE1 (second series), stronger effect = lower value 0.999 | locus YJR043C, strain POL32, stronger effect = lower value 0.967 | locus YJR066W, strain TOR1, stronger effect = lower value 0.949 | locus YJR075W, strain HOC1, stronger effect = lower value 0.983

— PubChem BioAssay AID1159580 (chemical genetic matrix, 2015)
